Tau filament bind – tau filament binding; P10636; recombinant tau filaments, thioflavin S fluorescence, 15 h; filaments grown with octadecylsulfate alongside compound; Potency, µM (doses to about 57.1 µM), without a hit: at the top dose activity change, negative = inhibition; 2% of 71,000 active; AID 596;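 also: % is scaled to controls: 0 for no effect and ±100 for the full control effect; actives lower thioflavin S fluorescence by blocking filaments or displacing dye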
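ThS-based fibril read: tau 1 uM final, inducer ODS 30 uM final, 37 C for 15 h, ex 450/em 510 nm.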
Bst PK mod – alters activity of Bacillus stearothermophilus pyruvate kinase; purified pyruvate kinase, luminescence ATP production; ribose 5-phosphate activator present at AC10; Potency, µM; 1.2% of 51,000 active; in the data active = potency below about 11 µM; inconclusive = mostly about 12 µM to 25 µM;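 the screen sought inhibitors and activators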;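 also: scaled between full activation by ribose 5 phosphate and full inhibition by luteolin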
HEK293 cAMP ctrl – parental HEK293 cAMP activation (counter-screen) | parental HEK293 CNG cAMP sensor, membrane potential fluorescence | Potency, µM (series often up to 57.1 µM), for inactives: at the top dose activation, actives largely listed as activators | 2.5% of 73,000 active | AID 938; also: % of control where 0% means no effect; nearly all actives have a fitted effect of over 55% in size
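Parental HEK 293 cells stably expressing a cAMP-gated CNG channel were loaded with membrane potential dye containing 100 uM RO 20-1724 for 60 min. Compound added for 30 min; depolarization read as fluorescence intensity at 590 nm.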
ALOX15 inhib – blocks human 15-lipoxygenase activity | 1.4% of 74,000 active | P16050 | Potency, µM (doses to about 57.1 µM), inactives show at the top dose activity change, negative = inhibition, actives largely listed as inhibitors | purified 15hLO-1, xylenol orange hydroperoxide absorbance | AID 887; also: % is scaled to controls: 0 for no effect and ±100 for the full control effect; nearly all actives have a fitted effect of over 55% in size
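Inhibition is scored from a chromogenic endpoint. After 15 min enzyme-compound contact, arachidonic acid (50 uM final) reacts 6 min with 40 nM 15hLO-1 at room temperature, then Fe-XO reagent is added for 30 min and absorbance ratio recorded.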
TSHR ag – activates the human thyroid stimulating hormone receptor; HEK293-CNG-TSHR cells (CNG channel as cAMP sensor), membrane potential dye, cAMP; Potency, µM (doses to about 57.1 µM), for the others: top-dose activation, usual class: activators; 0.48% of 73,000 active; active = well fitted activation curve with a large enough effect in the main read-out, with a control signal flat, not every such curve was filed as active; inconclusive = small, poorly fitted or top-dose-only effect, or a change in a side signal; inactive = no such curve, though single readings can be large or run the other way; % of control where 0% means no effect;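 also: the control signal comes from parental cells without the receptor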
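HEK 293 cells stably expressing TSHR and a cAMP-gated CNG channel; parental CNG-only cells as counterscreen. Cells preloaded 60 min with membrane potential dye plus 100 uM RO 20-1724, then compound 30 min; fluorescence read at 590 nm.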
Luciferase inh – blocks Photinus pyralis firefly luciferase activity | purified firefly luciferase, luminescence, 8 min | Potency, µM (series often up to 57.1 µM), without a hit: at the top dose activity change, negative = inhibition, hits mostly inhibitors | 2.2% of 72,000 active | AID 411; also: % is scaled to controls: 0 for no effect and ±100 for the full control effect; nearly all actives have a fitted effect of over 40% in size
Target sequence (P08659 whole entry, looked up): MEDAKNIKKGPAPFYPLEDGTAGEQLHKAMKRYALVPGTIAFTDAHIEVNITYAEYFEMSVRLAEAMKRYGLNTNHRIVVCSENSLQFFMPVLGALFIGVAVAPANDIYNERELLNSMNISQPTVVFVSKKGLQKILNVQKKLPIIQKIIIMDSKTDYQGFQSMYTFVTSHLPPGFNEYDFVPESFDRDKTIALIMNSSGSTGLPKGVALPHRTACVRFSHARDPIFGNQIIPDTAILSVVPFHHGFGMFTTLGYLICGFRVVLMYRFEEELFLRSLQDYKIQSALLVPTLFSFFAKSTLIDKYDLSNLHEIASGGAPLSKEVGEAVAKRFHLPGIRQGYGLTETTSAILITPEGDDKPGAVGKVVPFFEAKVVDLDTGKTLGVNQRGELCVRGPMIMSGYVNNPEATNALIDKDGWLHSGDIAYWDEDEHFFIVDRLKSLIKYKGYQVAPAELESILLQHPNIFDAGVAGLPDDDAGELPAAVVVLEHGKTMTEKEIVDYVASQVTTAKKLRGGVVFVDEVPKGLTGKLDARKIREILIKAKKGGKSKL
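Luminescence read-out after 8 min at room temperature; enzyme reaction used luciferin plus 10 uM ATP (linear range) in imidazole buffer pH 7.2 with KCl, MgCl2, Tween 20 and BSA. Each sample was run as a titration.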
* = called active by the depositor; i = inactive; ? = inconclusive; . = no result shown; [ ] = remark or other dose. The list is not random: actives were taken first. Their share in the collection is about 7.8%. Unless noted, calls follow the shape of the dose curve; as a rule, active = well fitted curve in the direction sought with a large enough effect; inconclusive = small, poorly fitted or top-dose-only effect, or another doubt; inactive = no such curve, though single readings can be large; an effect the other way counts as inactive or inconclusive. Potency is read from the fitted curve at half-maximal effect.

SMILES	Tau filament bind	Bst PK mod	HEK293 cAMP ctrl	ALOX15 inhib	TSHR ag	Luciferase inh
Cc1cnn(-c2ccc3nnc(-c4ccc(Br)cc4)n3n2)c1	61%	.	10µM*	4%	?	3%
O=C(c1cnc(N2CCN(c3ncccn3)CC2)c2ccccc12)N1CCN(c2ncccn2)CC1	2%	>57	13%	-1%	11%	4%
Cc1nnc(SCc2cnc(-c3ccc(C(C)C)cc3)s2)n1C	10%	0.56*	?	16%	?	0.5µM*
CCOc1cc(C)c(S(=O)(=O)NC2CCCCC2)cc1C	10µM*	>57	30%	-18%	.	5%
COCCn1c(=N)c(C(=O)NCCc2ccc(OC)cc2)cc2c(=O)n3cccc(C)c3nc21	2µM*	>57	-56%	-8%	?	1%
CC(=O)OCC1OC(C#CC(C)(C)C)C=CC1OC(C)=O (stereo not drawn)	.	.	0%[11.4 µM]	-6%[11.4 µM]	?	.
c1coc(-c2nn3c(-c4ccco4)nnc3s2)c1	-8%	i	13%	-24%	6%	1%
COc1ccc(Cl)cc1NC(=O)CSc1nc(N2CCCCC2)nc(N2CCCCC2)n1	1%	>57	21%	5%	14%	1%
Cc1nc2cnc(Oc3ccccc3)nc2n(CCc2ccccc2)c1=O	-2%	.	1.6µM*	7%	?	1%[11.4 µM]
O=c1cc(-c2ccccc2O)oc2c(O)c(O)ccc12	40µM*	.	-3%	?	-6%	-22%[11.4 µM]
COc1ccc(C(CC(=O)Nc2nccs2)n2cccc2)cc1 (stereo not drawn)	-1%	.	25%	6%	1%	16µM*
CCCC(=O)Nc1cccc(NC(=O)c2ccc3c(c2)OCCO3)c1	-2%	.	-10%	-2%	2%[11.4 µM]	16µM*
Cc1ccccc1CNc1ncnc2c1ncn2[C@@H]1O[C@@H](CO)[C@H](O)[C@@H]1O	29%	.	7.9µM*	6%	?	0%
CN(C)c1ccc(CNC(=O)C2(C)C=CCN2C(=O)c2ccccc2)cc1 (stereo not drawn)	-15%	.	21%	?	15%	.
O=C(c1cccc(F)c1)N1CCC2(CC1)CCN(c1cccc(-c3ccccc3)c1)CC2	25µM*	.	-4%	-9%	-8%	0%[11.4 µM]
CCCCC(=O)NCCc1cc2c(OC)ccc(OC)c2[nH]c1=O	0%	i	1%	4%	-6%	-1%
COc1ccccc1-c1nc(-c2ccc(Br)cc2)no1	72%	.	2%	3%	-12%	13µM*
O=C(c1cc(-c2ccco2)nn1-c1cccc(Cl)c1)N1CCCCC1	?	>57	16%	7.9µM*	.	-7%
CCOc1ccc(C2C=C(c3ccc(C)cc3)Nc3ncnn32)cc1 (stereo not drawn)	i	i	20µM*	-5%	?	-2%
CCC1CCCCN1c1nc(-c2ccncc2)nc2ccccc12 (stereo not drawn)	.	>26	.	.	.	0%[25.5 µM]
Cc1ccc2c(c1)N(CC(=O)c1cccc(Cl)c1)C(=O)C(C)O2 (stereo not drawn)	13%	>57	20µM*	-14%	?	-1%
Cc1ccc(C(=O)Nc2nnn(C)n2)cc1	3%	.	3%	5%	2%	25µM*
CC(C)CCn1c(SCc2ccc(Cl)cc2)nc2c1c(=O)[nH]c(=O)n2C	18%	>57	10µM*	-18%	?	1%
COC(=O)N1CCC2(CC1)CN(C(=O)Nc1cccc(F)c1)C2	-2%	.	1%	-3%	0%	-2%[11.4 µM]
O=C(Nc1cccc(F)c1)c1c(F)c(F)c(F)c(F)c1F	-14%	>57	20%	1%	.	3%
SMILES	Tau filament bind	Bst PK mod	HEK293 cAMP ctrl	ALOX15 inhib	TSHR ag	Luciferase inh
O=C1c2ccccc2C(=O)c2c1ccc(N1C(=O)c3ccccc3C1=O)c2-c1c(N2C(=O)c3ccccc3C2=O)ccc2c1C(=O)c1ccccc1C2=O	?	.	-10%[11.4 µM]	.	1%[11.4 µM]	1%[11.4 µM]
S=C(S)NCCN1CCNCC1	1%[11.4 µM]	.	7%[11.4 µM]	6%[11.4 µM]	-5%[11.4 µM]	-1%[11.4 µM]
c1ccc2c(-c3ccncc3)c[nH]c2c1	-14%	i	-12%	6%	5%	-2%
Nc1cc(C(=O)c2cccs2)ccc1Cl	16µM*	.	1%	-24%	19%	-4%
CNc1nc(N2CCc3ccccc32)ncc1F	-7%	i	-5%	?	10%	16µM*
CC1=C(C(=O)Nc2ccccc2)C(c2ccc3c(c2)OCO3)C2=C(CCCC2=O)N1 (stereo not drawn)	9%	>57	16µM*	5%	?	0%
CCOC(=O)CSc1nnc2n1C(C)(C)Cc1ccccc1-2	-1%	>57	20%	5%	-3%	-2%
O=C1NCCCC1C(=O)N1CCN(C(=O)C2CCCNC2=O)CC1 (stereo not drawn)	-2%	>57	-13%	1%	-1%[11.4 µM]	-1%
O=C(Nc1ccc2c(c1)OCO2)c1c(F)c(F)c(F)c(F)c1F	-11%	>57	13%	5%	30%	1%
NC(=O)[C@@H]1CCCNC1	0%[11.4 µM]	.	7%[11.4 µM]	-2%[11.4 µM]	1%[11.4 µM]	0%[11.4 µM]
O=C(Oc1ccc(N(Cc2cccs2)C2=NS(=O)(=O)c3ccccc32)cc1)c1ccco1	-6%	>57	7%	8%	5%	0%
Cc1c(S(=O)(=O)N2CCc3ccccc3C2)c(=O)n(C)c(=O)n1C	-8%	.	14%	3%	7%	0%
CCc1nnc(NC(=O)CSc2nnc(COc3ccccc3)n2-c2ccc(C)cc2)s1	2%	>57	?	4%	?	6%
CC1(C)CO[C@H](CC(=O)O)CN1	16%	.	6%	-24%[25.6 µM]	5%	1%
c1ccc(C2=Nn3c(nnc3-c3cc(-c4ccccc4)n[nH]3)SC2)cc1	210%	>11	25µM*	?	?	?
O=c1c(-c2ccc(F)cc2)nc2cncnc2n1Cc1ccccc1	-14%	.	-26%	-10%	-15%	0%[11.4 µM]
Cc1cccn2c(=O)c3cc(C(=O)NC(C)C)c(=N)n(Cc4ccncc4)c3nc12	35%	>57	-11%	-2%	-5%	-1%
COc1ccc(C(=O)N(Cc2nc(-c3ccc(C)cc3)no2)C(C)C)cc1OC	333%	.	4%[11.4 µM]	-8%	28%	1%
CSc1ccc(CNc2ccccn2)cc1	-10%	.	?	-8%	?	16µM*
CCc1cccc2nc3c(c([Si](C)(C)C)c12)Cn1c-3cccc1=O	16µM*	.	?	.	?	.
CCN(CC)c1nc2ccccc2nc1C(C#N)C(=O)NCCCOC (stereo not drawn)	7.9µM*	>57	7%	-18%	5%	3%
O=C(Nc1ccc2c(c1)OCO2)Nc1cnccn1	6%	>57	2%	-4%	1%	-20%

Screening results from PubChem.
